# Bioassay records as filed in PubChem BioAssay.
# Gal4-VP16 FLuc: inhibits Gal4-VP16 luciferase reporter, ROR gamma counter-screen | Potency, µM (doses to about 53.6 µM), inactives show top-dose activity, negative = inhibition, actives largely listed as inhibitors | 3.5% of 310,000 active | Drosophila S2 Gal4-VP16 UAS-luciferase, luminescence, 20 h;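 further: Gal4-VP16 expression switched on by copper sulfate through the metallothionein promoter; nearly all actives have a fitted effect of over 50% in size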
# RORgamma inh: ROR gamma (mouse) transcription inhibition | 5.4% of 310,000 active | Potency, µM (series often up to 53.6 µM), inactives show at the highest dose activity change, negative = inhibition, most hits filed as inhibitors | Drosophila S2 Gal4-RORgamma UAS-luciferase reporter, 20 h | AID 2551; further: nearly all actives have a fitted effect of over 60% in size
#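 ROR gamma transcriptional activity was tracked as Gal4-UAS luciferase output in stably transfected Drosophila Schneider cells, with compound added 1 hr before 700 uM copper sulfate induction and a 20 hr ambient-temperature incubation.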
# 12-LOX inh: blocks human arachidonate 12S-lipoxygenase; purified 12hLO, xylenol orange hydroperoxide absorbance; Potency, µM (highest dose often 108 µM), for the others: at the top dose activity change, negative = inhibition, actives largely listed as inhibitors; 1.1% of 580,000 active; AID 1671190
# Target sequence (P18054 whole entry, looked up): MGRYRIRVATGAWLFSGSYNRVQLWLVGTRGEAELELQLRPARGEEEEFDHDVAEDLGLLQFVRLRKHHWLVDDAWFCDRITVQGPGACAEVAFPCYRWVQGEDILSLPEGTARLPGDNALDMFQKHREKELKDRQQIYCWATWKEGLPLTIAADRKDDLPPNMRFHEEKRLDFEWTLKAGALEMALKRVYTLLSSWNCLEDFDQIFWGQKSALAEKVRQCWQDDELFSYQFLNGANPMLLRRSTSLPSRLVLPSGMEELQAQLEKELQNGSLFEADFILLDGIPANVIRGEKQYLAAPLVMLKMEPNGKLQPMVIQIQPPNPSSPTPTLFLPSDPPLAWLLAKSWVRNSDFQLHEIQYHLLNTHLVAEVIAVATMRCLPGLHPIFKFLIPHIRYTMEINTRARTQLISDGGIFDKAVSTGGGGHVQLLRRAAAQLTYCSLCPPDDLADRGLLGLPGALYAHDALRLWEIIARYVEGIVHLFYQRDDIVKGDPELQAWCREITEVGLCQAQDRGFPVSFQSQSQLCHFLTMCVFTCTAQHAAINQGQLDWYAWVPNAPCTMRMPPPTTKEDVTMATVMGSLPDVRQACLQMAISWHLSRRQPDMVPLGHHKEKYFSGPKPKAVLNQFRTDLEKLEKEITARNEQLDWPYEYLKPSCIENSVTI
#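 Purified human 12hLO (150 nM final) in 25 mM Hepes, 0.01% Triton X-100, pH 7.0 was preincubated 15 min at room temperature with compound. Then 40 uM arachidonic acid was added, 30 min. Hydroperoxide was read by Fe-XO absorbance ratio 573/405 nm.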
# ELG1 repair inh: ELG1-dependent DNA repair inhibition. 2.3% of 330,000 active. Potency, µM (top dose mostly 46.1 µM), without a hit: at the top dose activity change, negative = inhibition, usual class: inhibitors. HEK293T ELG1-luciferase reporter, luminescence, 16 h; DNA damage induced by 5-fluorouridine. AID 504467; further: nearly all actives have a fitted effect of over 55% in size
#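 DMSO vehicle served as the neutral condition. Each well held 2,000 cells given 5-fluorouridine plus compound; after 16 hr at 37 °C/5% CO2, ONE-Glo was added and luciferase measured 30 min later.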
# DT40 TDP1 no CPT: qHTS for Inhibitors of human tyrosyl-DNA phosphodiesterase 1 (TDP1): qHTS in cells in absence of CPT | DT40 Tdp1-/- hTDP1 cells, no CPT, ATP luminescence, 48 h | Potency, µM (highest dose often 46.2 µM), for the others: at the top dose activity change, negative = growth inhibition, actives largely listed as inhibitors | 15% of 420,000 active | AID 686978, 2013; further: nearly all actives have a fitted effect of over 55% in size
#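 Chicken DT40 Tdp1-/- cells complemented with human TDP1, screened without camptothecin (DMSO vehicle only), 400 cells/well. Compounds pin-transferred, cells incubated at 37 °C for at least 48 hr. Growth read as ATP-dependent luminescence (CellTiter-Glo, 30 min at RT).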
# DT40 TDP1 CPT: DT40-hTDP1 cell growth loss with CPT; chicken DT40 Tdp1-/-;hTDP1 cells + 20 nM CPT, ATP luminescence, 48 h; Potency, µM (series often up to 46.2 µM), inactives show at the highest dose activity change, negative = growth inhibition, actives largely listed as inhibitors; 12% of 420,000 active; further: nearly all actives have a fitted effect of over 55% in size
#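 Cell growth measured by CellTiter-Glo luminescence after a minimum 48 h, 37 C compound exposure with 20 nM CPT in Tdp1-knockout DT40 cells stably expressing hTDP1, seeded 400/well; qHTS titration format.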
# Active calls of the source: *; ? = inconclusive; . = no result given; [ ] = dose if it differs, or a comment. Hits are enriched below; roughly 15% of the tested compounds scored in any of these assays. The call rests on the fitted dose curve; in most records, active means well fitted curve in the direction sought with a large enough effect; inconclusive means small, poorly fitted or top-dose-only effect, or another doubt; inactive means no such curve, though single readings can be large; an effect the other way counts as inactive or inconclusive. On the % scale 0 is the no-effect control and ±100 the full control effect; potency means the concentration at half of the fitted maximal effect.
SMILES,Gal4-VP16 FLuc,RORgamma inh,12-LOX inh,ELG1 repair inh,DT40 TDP1 no CPT,DT40 TDP1 CPT
CC(C)(C)S(=O)(=O)c1cnc2c(-c3ccc(Cl)cc3)cnn2c1N,-10%,2.8µM*,12%,8%,?,-25%
Cc1ccc(C(CNC(=O)c2cc(=O)c3cc(Cl)ccc3o2)N2CCN(C)CC2)o1 (centres undefined),.,.,0%,.,.,.
O=C(OCC(=O)N1CCN(C(=O)c2ccco2)CC1)c1cc(-c2ccccc2)nc2ccccc12,6%,5%,-14%,15µM*,?,-16%
Cc1ccc(Cn2c(C(C)NC(=O)c3ccccc3)nc3ccccc32)cc1 (centres undefined),.,.,?,.,6.5µM*,?
CN(C)CCCNC(=O)c1nc(-c2ccc3[nH]ccc3c2)no1,.,.,-21%,.,.,.
CC(=O)Nc1ccc(CN(Cc2ccc(NC(C)=O)cc2)C[C@H]2C[C@@H]3CCN2C[C@@H]3c2cc(-c3ccco3)nc(C)n2)cc1,.,.,27%,.,.,.
O=C(Nc1ccc(N2CCOCC2)cc1)c1cc2c(s1)CCCCC2,-2%,14%,-12%,-20%,21µM*,23µM*
Cc1cc(C)c2cc(C(=O)OCC(=O)N3CCCCC3C)[nH]c2c1 (centres undefined),.,.,0%,.,.,.
N#C/C(=C\c1ccccc1OC(=O)c1cccc2ccccc12)C(=O)Nc1ccccc1C(F)(F)F,.,.,-6%,.,.,.
O=C(NN1C(=O)NC2(CCCCC2)C1=O)c1ccc(-c2ccccc2Cl)o1,.,.,5%,?,-29%,?
CCc1oc2ccccc2c1/C=C/C(=O)NC1CCCC1,.,.,-7%,.,.,.
CCn1cc(C(=O)O)c(=O)c2cnc(N3CCN(C(=S)Nc4ccccc4C(F)(F)F)CC3)nc21,0%,0%,-14%,15µM*,29µM*,-30%
COc1ccc(C(=O)NC(=S)N(C)C2CCCCC2)cc1Br,0.71µM*,0.71µM*,83%,-8%,?,?
CCc1ccc(N(C(=O)c2ccoc2C)C(C(=O)NC2CCCC2)c2ccc(OC)cc2)cc1 (centres undefined),1%,26%,-24%,-9%,18µM*,23µM*
OC(c1nc(Nc2ccc(Cl)cc2)n[nH]1)C1CC1 (centres undefined),.,.,0%[176 µM],.,.,.
CC(=O)Nc1ccc(NS(=O)(=O)c2cc(-c3cnc(C4CC4)o3)ccc2C)cc1,2%,-5%,4%,?,2.3µM*,2.9µM*
CCN1C(=O)N(C2Cc3ccccc3C2)C(=O)C12CCN(Cc1cnn(-c3ccccc3)c1)CC2,.,.,52%,.,.,.
COc1cccc(/C=C(/C(=O)OCC(=O)NC2CCCC(C)C2C)c2ccccc2)c1 (centres undefined),?,?,6%,?,21µM*,?
CCN(Cc1ccc2c(c1)OCO2)C(=O)c1cc(=O)c2cc(C)ccc2o1,.,.,-3%,.,.,.
CC(C)(C)OC(=O)C[C@H]1C/C=C\C[C@@H](CC(=O)NCCO)C(=O)N2CCC[C@H]2COC1=O,.,.,-3%,?,-3%,-8%
COc1cc(/C=N/NC(=O)CCn2c3ccccc3c3ccccc32)cc(OC)c1OC,-26%,12%,-2%,18µM*,-7%,?
COc1ccc(CNc2ncc(-c3ccc(F)cc3)n2C)cc1OC,2%,-16%[1.91 µM],?,-15%,23µM*,?
Cc1ccc(C(OCC(O)CNC(C)c2ccccc2)c2ccccc2)cc1 (centres undefined),5%,-28%,?,-3%,12µM*,7.3µM*
